This is a sample that favours compounds with a hit; in the whole collection about 12% have one here.
L major viab – Leishmania major promastigote growth inhibition; Leishmania major promastigotes, resazurin fluorescence viability; inhibition, % at 10 µM; actives 9% (n = 200,000); AID 1063; in the data active = inhibition above about 50%;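 note: promastigotes grown with compound for 44 hours at 28 °C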
ROMK mod – modulates human ROMK potassium channel activity. P48048. Tet-inducible ROMK, thallium flux fluorescence; actives lie on both sides. B-score at 10 µM. actives 2% (n = 130,000). AID 1918;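 active = signal ratio slope over the read window, or its plate-corrected B-score, at least 3 SD from the plate mean, either direction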;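 note: B-score of the F/F0 ratio slope over 7 to 12 s after thallium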
WT yeast gro inh – growth inhibition of WT yeast, mitochondrial fusion screen; mitochondrial fusion phenotypic screen, WT strain; inhibition, % at 10 µM; actives 2.1% (n = 190,000); AID 1362; in the data active = inhibition above about 58%; tested in S. cerevisiae
Insulin prom inh – TRM-6 insulin promoter activity inhibition; TRM-6 cells (human fetal islet line), insulin promoter-eGFP reporter, imaging; reporter expression induced with tamoxifen; inhibition, % at 2 µM; actives 0.9% (n = 130,000); AID 1273;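 active = inhibition above the mean plus 3 SD, with well images judged a real hit on visual review, cut at about 60% in these data, passing the limit was not always enough; inconclusive = inhibition over the cutoff but images rejected on review; inactive = inhibition not above the cutoff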
Ins promoter up – MIN6 insulin promoter up-regulation | MIN6 insulin promoter-GFP reporter, high-content imaging; stronger effect = higher value | z-score at 5 µM | actives 0.3% (n = 190,000);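 active = z-score above 3 at 5 µM with at least 500 cells counted in the well; inconclusive = wells under 500 cells, flagged as cytotoxic or low count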
KCC2 mod – modulators of human KCC2 chloride dependent transport; KCC2 cells, thallium flux FluoZin-2 fluorescence; B-score of Tl+ flux slope (higher = more flux/activation; lower = inhibition) at 10 µM; actives 2.2% (n = 190,000); Q9H2X9;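 active = thallium flux slope and its plate-corrected score both differing from the plate sample mean at a set confidence after two filtering rounds, in either direction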;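 note: slope of fluorescence scaled to starting intensity during 10 to 20 s after thallium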
An asterisk follows results filed as active; ? = inconclusive; . = not tested or not shown.

SMILES	L major viab	ROMK mod	WT yeast gro inh	Insulin prom inh	Ins promoter up	KCC2 mod
COC(=O)[C@@H](NC(=O)NC1CCCCC1C)C(C)C (stereo partly drawn)	.	.	.	.	-0.23	0.68
COc1cc2c3c(c1)C1(C(=O)N3C(C)(C)C=C2C)C(C#N)=C(N)Oc2cc(C)oc(=O)c21 (stereo not drawn)	-6	.	-4	-12	0.24	-0.13
CC(=O)Nc1ccc(NC(=O)c2cccc3c2-c2ccccc2C3=O)cc1	78*	0.37	-1	75*	0.06	-0.95
Cc1ccc(C2CCN(C(=S)NC(C)(C)C)C2)cc1 (stereo not drawn)	3	0.2	37	.	0.24	0.55
CCOC(=O)N1CCC(N2Cc3cccc(C(=O)N4CCN(c5cccc(C)c5C)CC4)c3C2=O)CC1	62*	-0.92	-16	-27	.	0.11
CC(=O)Nc1cc(C(F)(F)F)ccc1N1CCOCC1	-4	.	-2	-56	-0.55	-0.13
CCC(=O)Nc1ccc(C(=O)OCc2ccc(Cl)c(Cl)c2)cc1	65*	0.0082	16	-7	-0.15	0.73
Cc1cccc(C)c1OCC(=O)N/N=C/c1ccc2c(c1)OCO2	-3	.	18	-10	0.1	0.23
O=C(CCc1nc2ccccc2c(=O)[nH]1)OCc1cccc(C(F)(F)F)c1	63*	.	9	-13	-0.21	-0.1
Cc1nc(NC(=O)CN2CCOCC2)sc1-c1ccccc1	51*	-1.2	0	.	0.12	.
CCOC(=O)c1cn2ccc(C)cc2n1	-3	0.19	-18	.	-0.01	0.34
COc1ccc(-c2c3c(=O)n(C)c(=O)n(C)c3cn2Cc2cccnc2)cc1	-6	1.3	3	73*	0.29	.
Cn1c(SCC(=O)N2c3ccccc3CCc3ccccc32)nnc1-c1cc2ccccc2cc1O	98*	-0.49	12	-28	-0.06	0.97
CS(=O)(=O)c1ccc(C(=O)NCCN2C(=O)S/C(=C\c3cccnc3)C2=O)cc1[N+](=O)[O-]	74*	-1	-4	.	.	-0.24
CC(C)N=c1scc(-c2cccs2)n1/N=C/c1ccc(O)c(O)c1O	-2	0.91	82*	27	-0.57	-0.11
COC(=O)c1ccccc1NC(=O)CN(c1ccccc1)S(=O)(=O)N(C)C	-4	-0.53	-9	-44	.	-0.07
O=C(COc1ccccc1)N1CCN(S(=O)(=O)c2ccc(Cl)cc2)CC1	-10	0.0097	3	.	.	-0.85
O=C(O)C1C2CCC(O2)C1C(=O)NCc1ccc(Cl)cc1 (stereo not drawn)	-7	-0.14	1	62*	0.51	0.8
Cc1nn2c(CN(C(=O)c3ccco3)c3ccccc3)nnc2c2ccccc12	11	.	.	-24	.	-0.98
O=C(Nc1nc(-c2ccccc2)cs1)c1ccc(Br)o1	-7	-0.014	63*	.	0.32	.
CCNc1nc(NCC)n2c(SC(C(=O)Nc3cc(C)ccc3C)c3ccccc3)nnc2n1 (stereo not drawn)	15	-1.7	-11	.	-0.09	-0.92
CCCCN(CC)CCNC(=O)c1nn(-c2ccc(OC)cc2)c(=O)c2c1c1ccccc1n2C	7	-1.1	9	13	-0.25	-1.3
CCOc1ccccc1Nc1nc(-c2sc(NC(=O)c3cccc(Cl)c3)nc2C)cs1	12	0.37	-2	.	-0.75	-0.82
O=C(Nc1ccc2oc(-c3ccccc3F)nc2c1)c1ccc2c(c1)OCCO2	66*	.	25	18	-0.17	0.24
CC(C)NC(=O)c1cc(-c2ccc(Br)cc2)on1	-1	0.67	21	0	-0.5	.
SMILES	L major viab	ROMK mod	WT yeast gro inh	Insulin prom inh	Ins promoter up	KCC2 mod
COc1cc([N+](=O)[O-])cc(/C=N/NC(=O)c2cccnc2)c1O	.	.	.	.	0.89	.
O=c1c2c3c(sc2ncn1/N=C/c1ccc([N+](=O)[O-])o1)CCCC3	96*	.	-11	27	-0.55	1.2
O=C(CSc1nc2c(sc3ccccc32)c(=O)n1-c1ccccc1)NCc1ccco1	8	.	-4	73*	-0.33	-2.1
CCOCCCNc1nc(=S)[nH]c2cc(OC)c(OC)cc12	67*	-0.29	-5	.	-1.2	-0.32
Cc1noc(C)c1S(=O)(=O)N1CCC(C(=O)N2CCN(c3ccccc3Cl)CC2)CC1	97*	-0.21	12	21	0.45	-0.71
COC(=O)c1ccc(Sc2ccccn2)c([N+](=O)[O-])c1	-1	.	10	.	.	0.86
CC1=C(C(=O)OC2CCCCC2)C(c2ccc(C)o2)C2=C(CCCC2=O)N1 (stereo not drawn)	35	-0.68	21	.	1.9	-2.3
COC(=O)c1ccc(-c2noc(CN(C)CC3CCCCO3)n2)cc1 (stereo not drawn)	-3	0.41	11	.	0.77	-0.28
NC(=O)NNC(=S)Nc1cccc2ccccc12	-2	-0.44	5	.	0.19	-0.42
Cc1ccc(NC(=O)COC(=O)[C@@H]2CCCN2C(=O)c2cccs2)cc1S(=O)(=O)N(C)C	.	.	.	.	1.6	1.3
S=c1[nH]nc(-c2ccc(Br)o2)n1Cc1ccccc1	-4	0.49	1	-10	0.3	3.4*
Cc1cccc(C)c1N(CC(=O)Nc1cccc(N(C)S(C)(=O)=O)c1)S(C)(=O)=O	98*	-2	14	-22	.	0.74
Cc1cc(/C=C2\SC(=O)NC2=O)c(C)n1-c1ccc(N2CCOCC2)cc1	.	.	.	.	-0.19	0.24
Cc1ccc(CCNC(=O)C2CCN(S(=O)(=O)c3cccc4nonc34)CC2)cc1	-5	.	14	39	0.02	-0.51
Cc1ccc(N=Nc2c(N)nn3c(N)c(C#N)c(C)nc23)cc1	6	-1.4	-3	47	.	0.12
O=C(C(F)C(F)(F)F)N1CCN(c2ccccc2)CC1 (stereo not drawn)	-10	.	9	.	1.5	0.027
CC(C)(C)NCc1cccn1-c1sc2c(c1C#N)CCCC2	78*	-1.1	7	9	.	0.66
Cc1cc(-c2cc(C(=O)NCc3ccccc3)on2)nc(S(C)(=O)=O)n1	.	.	.	.	-0.71	0.29
Cc1nnc(SCc2ccc(F)cc2)n1NC/C=C/c1ccccc1	-9	.	6	.	-0.47	-4.7*
CCN(CC)CCCN(Cc1cc2cc3c(cc2[nH]c1=O)OCO3)C(=S)Nc1ccccc1	1	-0.45	-13	.	.	0.067
Cc1ccc(CS(=O)(=O)c2ccc(C(=O)N3CCCCC3)cc2[N+](=O)[O-])cc1	2	-0.18	-4	48	-0.07	-0.21
COc1cc(CNCCN2CCOCC2)ccc1OCc1ccccc1Cl	92*	.	-15	.	-0.88	-0.54
O=C(NC1CC2CCC1C2)C1COc2ccccc2O1 (stereo not drawn)	-6	-0.88	0	-25	-0.23	-1.1
COc1cccc(-n2cc(CN(C)Cc3nc(Cc4ccccc4)no3)cn2)c1	1	0.23	7	.	1.1	-1.2
Cc1cccc(C)c1N1CCN(c2ccc3nnc(C(F)(F)F)n3n2)CC1	60*	-0.86	78*	65	-1.4	0.52
O=S(=O)(Nc1cccc(-c2cn3ccsc3n2)c1)c1ccc(F)cc1	34	.	-4	-33	.	-2.3
O=C(Oc1cccc(Nc2ncnc3ccccc23)c1)c1ccccc1Cl	6	.	59*	22	-0.23	.

From PubChem BioAssay
